ChEMBL document CHEMBL1961873, “Compounds: GSK PKIS; Assays: Nanosyn kinase panel” (2012)

Columns and labels:
[1] = target: Ribosomal protein S6 kinase alpha-6 (Homo sapiens) (UniProt Q9UK32); details: at 1 µM;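 also: each value is a mean inhibition of RSK4 from a GSK PKIS panel screen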
[2] = target: T1, Serine/threonine-protein kinase Sgk1 (Homo sapiens) (UniProt O00141); details: at 0.1 µM
T1 sequence (whole entry): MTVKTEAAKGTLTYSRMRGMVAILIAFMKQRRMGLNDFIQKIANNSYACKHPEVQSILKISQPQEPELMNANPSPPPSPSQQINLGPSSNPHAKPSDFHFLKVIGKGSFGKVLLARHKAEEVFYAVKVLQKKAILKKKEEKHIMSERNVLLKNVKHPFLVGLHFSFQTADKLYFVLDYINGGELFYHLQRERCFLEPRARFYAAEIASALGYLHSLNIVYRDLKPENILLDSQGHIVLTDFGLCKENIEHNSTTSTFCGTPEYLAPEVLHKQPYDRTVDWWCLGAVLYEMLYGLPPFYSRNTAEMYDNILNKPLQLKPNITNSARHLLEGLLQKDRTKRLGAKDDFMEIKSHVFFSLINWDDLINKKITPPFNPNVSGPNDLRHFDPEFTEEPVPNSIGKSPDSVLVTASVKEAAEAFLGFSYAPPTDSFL

[3] = target: T1, Serine/threonine-protein kinase Sgk1 (Homo sapiens); details: at 1 µM
[4] = target: T2, Serine/threonine-protein kinase Sgk2 (Homo sapiens) (UniProt Q9HBY8); details: at 0.1 µM
T2 sequence (whole entry): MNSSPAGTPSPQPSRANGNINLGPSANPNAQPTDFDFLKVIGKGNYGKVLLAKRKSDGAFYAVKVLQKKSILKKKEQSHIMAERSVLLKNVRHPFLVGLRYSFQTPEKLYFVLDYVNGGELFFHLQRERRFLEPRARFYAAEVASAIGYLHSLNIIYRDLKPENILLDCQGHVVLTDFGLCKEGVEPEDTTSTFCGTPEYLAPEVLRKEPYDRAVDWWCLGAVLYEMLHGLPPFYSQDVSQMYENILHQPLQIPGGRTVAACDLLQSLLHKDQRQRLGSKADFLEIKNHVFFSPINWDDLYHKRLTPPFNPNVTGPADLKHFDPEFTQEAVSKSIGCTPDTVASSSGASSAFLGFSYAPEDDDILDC

[5] = target: T2, Serine/threonine-protein kinase Sgk2 (Homo sapiens); details: at 1 µM
[6] = target: T3, Serine/threonine-protein kinase Sgk3 (Homo sapiens) (UniProt Q96BR1); details: at 0.1 µM
T3 sequence (whole entry): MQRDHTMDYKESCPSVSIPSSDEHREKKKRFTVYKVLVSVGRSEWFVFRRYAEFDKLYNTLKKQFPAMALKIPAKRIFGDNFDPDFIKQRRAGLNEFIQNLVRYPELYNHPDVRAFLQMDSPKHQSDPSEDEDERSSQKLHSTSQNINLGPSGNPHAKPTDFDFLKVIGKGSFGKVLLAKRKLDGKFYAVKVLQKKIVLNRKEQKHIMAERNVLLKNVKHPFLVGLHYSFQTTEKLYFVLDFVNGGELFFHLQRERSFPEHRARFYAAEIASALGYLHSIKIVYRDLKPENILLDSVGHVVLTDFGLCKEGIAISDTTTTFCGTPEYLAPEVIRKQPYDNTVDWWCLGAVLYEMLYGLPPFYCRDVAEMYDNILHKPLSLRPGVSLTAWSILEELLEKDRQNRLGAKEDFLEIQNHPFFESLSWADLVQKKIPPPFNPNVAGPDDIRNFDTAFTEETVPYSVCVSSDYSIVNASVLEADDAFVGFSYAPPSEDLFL

[7] = target: T3, Serine/threonine-protein kinase Sgk3 (Homo sapiens); details: at 1 µM
[8] = target: 5'-AMP-activated protein kinase catalytic subunit alpha-1 (Homo sapiens) (UniProt Q13131); details: at 0.1 µM
[9] = target: 5'-AMP-activated protein kinase catalytic subunit alpha-1 (Homo sapiens) (UniProt Q13131); details: at 1 µM
[10] = target: 5'-AMP-activated protein kinase catalytic subunit alpha-2 (Homo sapiens) (UniProt P54646); details: at 0.1 µM
[11] = target: 5'-AMP-activated protein kinase catalytic subunit alpha-2 (Homo sapiens) (UniProt P54646); details: at 1 µM
[12] = target: T4, NUAK family SNF1-like kinase 1 (Homo sapiens) (UniProt O60285); details: at 0.1 µM
T4 sequence (whole entry): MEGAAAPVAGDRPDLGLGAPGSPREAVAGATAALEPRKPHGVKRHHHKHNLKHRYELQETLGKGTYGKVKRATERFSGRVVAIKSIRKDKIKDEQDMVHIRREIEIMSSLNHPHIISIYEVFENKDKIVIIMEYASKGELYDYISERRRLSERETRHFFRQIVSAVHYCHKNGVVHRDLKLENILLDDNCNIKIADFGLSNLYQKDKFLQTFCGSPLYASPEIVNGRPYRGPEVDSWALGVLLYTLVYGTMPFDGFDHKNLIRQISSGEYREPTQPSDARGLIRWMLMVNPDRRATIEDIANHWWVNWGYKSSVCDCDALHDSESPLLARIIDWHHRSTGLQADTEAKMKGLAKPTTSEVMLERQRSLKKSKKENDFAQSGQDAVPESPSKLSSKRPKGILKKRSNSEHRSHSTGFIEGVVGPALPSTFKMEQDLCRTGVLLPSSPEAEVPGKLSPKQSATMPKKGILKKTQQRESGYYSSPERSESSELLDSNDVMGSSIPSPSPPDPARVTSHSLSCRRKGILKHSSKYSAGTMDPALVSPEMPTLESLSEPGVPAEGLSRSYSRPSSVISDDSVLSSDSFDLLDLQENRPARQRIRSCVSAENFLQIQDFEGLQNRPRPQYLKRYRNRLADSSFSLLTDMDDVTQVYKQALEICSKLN

[13] = target: T4, NUAK family SNF1-like kinase 1 (Homo sapiens); details: at 1 µM
[14] = target: T5, Serine/threonine-protein kinase BRSK1 (Homo sapiens) (UniProt Q8TDC3); details: at 0.1 µM
T5 sequence (whole entry): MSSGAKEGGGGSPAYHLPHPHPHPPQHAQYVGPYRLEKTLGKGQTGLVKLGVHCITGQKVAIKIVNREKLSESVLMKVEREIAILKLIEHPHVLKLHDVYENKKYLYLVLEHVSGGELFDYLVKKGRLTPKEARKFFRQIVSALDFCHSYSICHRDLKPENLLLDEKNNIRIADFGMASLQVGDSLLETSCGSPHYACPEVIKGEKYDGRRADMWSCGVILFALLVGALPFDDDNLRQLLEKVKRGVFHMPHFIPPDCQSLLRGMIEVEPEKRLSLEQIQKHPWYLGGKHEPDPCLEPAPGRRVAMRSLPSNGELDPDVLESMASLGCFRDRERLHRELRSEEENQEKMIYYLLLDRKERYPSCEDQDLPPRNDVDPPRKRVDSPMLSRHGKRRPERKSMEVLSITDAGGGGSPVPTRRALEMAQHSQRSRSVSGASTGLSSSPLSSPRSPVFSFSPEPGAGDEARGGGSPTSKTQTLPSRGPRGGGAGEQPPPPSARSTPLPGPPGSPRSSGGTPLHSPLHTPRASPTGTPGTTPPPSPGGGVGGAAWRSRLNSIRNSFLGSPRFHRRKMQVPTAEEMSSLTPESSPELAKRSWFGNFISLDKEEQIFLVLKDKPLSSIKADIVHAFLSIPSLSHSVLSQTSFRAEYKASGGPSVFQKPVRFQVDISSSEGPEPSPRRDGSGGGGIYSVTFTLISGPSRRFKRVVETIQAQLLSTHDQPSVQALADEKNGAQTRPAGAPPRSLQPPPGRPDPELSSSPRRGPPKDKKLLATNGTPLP

[15] = target: T5, Serine/threonine-protein kinase BRSK1 (Homo sapiens); details: at 1 µM
[16] = target: T6, Serine/threonine-protein kinase BRSK2 (Homo sapiens) (UniProt Q8IWQ3); details: at 0.1 µM
T6 sequence (whole entry): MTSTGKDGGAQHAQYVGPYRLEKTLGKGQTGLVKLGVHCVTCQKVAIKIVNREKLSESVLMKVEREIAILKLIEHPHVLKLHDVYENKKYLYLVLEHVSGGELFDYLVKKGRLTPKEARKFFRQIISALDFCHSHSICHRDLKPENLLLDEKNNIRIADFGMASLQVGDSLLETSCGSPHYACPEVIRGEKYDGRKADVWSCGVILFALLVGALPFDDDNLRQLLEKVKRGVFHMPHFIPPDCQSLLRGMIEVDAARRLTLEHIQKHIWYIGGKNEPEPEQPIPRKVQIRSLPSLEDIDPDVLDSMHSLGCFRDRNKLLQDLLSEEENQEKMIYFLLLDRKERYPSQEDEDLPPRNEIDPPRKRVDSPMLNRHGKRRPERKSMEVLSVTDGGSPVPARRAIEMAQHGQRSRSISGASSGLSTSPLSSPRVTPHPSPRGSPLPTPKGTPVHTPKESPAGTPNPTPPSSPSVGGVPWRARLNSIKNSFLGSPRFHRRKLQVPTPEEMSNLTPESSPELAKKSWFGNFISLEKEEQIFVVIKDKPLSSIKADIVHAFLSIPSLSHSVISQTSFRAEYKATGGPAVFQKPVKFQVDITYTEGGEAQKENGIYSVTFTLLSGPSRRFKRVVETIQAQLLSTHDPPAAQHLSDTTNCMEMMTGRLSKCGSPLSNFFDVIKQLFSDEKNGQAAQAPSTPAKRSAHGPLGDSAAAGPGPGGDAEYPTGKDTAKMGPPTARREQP

[17] = target: T6, Serine/threonine-protein kinase BRSK2 (Homo sapiens); details: at 1 µM
[18] = target: Calcium/calmodulin-dependent protein kinase type 1D (Homo sapiens) (UniProt Q8IU85); details: at 0.1 µM
[19] = target: Calcium/calmodulin-dependent protein kinase type 1D (Homo sapiens) (UniProt Q8IU85); details: at 1 µM
[20] = target: Calcium/calmodulin-dependent protein kinase type II subunit alpha (Homo sapiens) (UniProt Q9UQM7); details: at 0.1 µM;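 also: reported values are averages (mean inhibition of CAMK2A)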
Chain of Calcium/calmodulin-dependent protein kinase type II subunit alpha (Homo sapiens) (Q9UQM7 whole entry): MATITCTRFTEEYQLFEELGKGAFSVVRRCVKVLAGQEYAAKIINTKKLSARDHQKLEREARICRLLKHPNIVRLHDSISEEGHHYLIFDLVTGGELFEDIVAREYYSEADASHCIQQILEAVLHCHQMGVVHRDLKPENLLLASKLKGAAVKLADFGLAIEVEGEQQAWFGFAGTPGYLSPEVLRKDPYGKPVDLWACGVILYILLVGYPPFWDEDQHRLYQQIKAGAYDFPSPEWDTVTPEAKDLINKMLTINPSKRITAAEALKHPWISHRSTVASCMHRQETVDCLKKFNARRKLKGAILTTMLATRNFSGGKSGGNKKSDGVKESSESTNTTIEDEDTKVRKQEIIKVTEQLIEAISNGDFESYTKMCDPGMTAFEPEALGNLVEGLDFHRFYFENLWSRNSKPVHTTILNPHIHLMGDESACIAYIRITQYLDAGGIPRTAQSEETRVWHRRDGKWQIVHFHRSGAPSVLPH

Chain of Calcium/calmodulin-dependent protein kinase type 1D (Homo sapiens) (Q8IU85 whole entry, looked up): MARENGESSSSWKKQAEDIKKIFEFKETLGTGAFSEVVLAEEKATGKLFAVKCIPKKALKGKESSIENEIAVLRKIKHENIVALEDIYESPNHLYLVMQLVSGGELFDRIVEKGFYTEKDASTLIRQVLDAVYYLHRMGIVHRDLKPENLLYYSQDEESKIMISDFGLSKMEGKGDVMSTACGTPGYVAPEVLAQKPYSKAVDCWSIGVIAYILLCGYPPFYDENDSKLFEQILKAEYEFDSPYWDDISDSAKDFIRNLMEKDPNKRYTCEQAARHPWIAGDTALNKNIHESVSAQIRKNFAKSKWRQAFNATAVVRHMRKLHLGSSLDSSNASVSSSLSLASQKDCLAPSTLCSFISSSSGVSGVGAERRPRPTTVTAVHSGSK
Chain of 5'-AMP-activated protein kinase catalytic subunit alpha-2 (Homo sapiens) (P54646 whole entry, looked up): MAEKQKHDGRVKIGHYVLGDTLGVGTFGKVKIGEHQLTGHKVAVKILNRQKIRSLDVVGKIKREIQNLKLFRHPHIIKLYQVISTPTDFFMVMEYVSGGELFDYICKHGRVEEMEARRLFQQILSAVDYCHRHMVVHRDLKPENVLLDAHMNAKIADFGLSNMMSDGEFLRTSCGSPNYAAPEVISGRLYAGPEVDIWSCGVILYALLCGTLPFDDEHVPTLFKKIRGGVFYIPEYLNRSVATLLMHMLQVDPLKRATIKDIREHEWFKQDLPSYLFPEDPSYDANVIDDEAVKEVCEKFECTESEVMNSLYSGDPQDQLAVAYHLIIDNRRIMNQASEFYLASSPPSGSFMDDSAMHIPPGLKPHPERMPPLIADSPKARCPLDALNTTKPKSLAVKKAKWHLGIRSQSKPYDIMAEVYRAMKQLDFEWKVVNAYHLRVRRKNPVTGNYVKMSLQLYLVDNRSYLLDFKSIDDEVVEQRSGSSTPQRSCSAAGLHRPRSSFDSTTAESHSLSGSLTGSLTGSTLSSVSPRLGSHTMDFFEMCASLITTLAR
Chain of 5'-AMP-activated protein kinase catalytic subunit alpha-1 (Homo sapiens) (Q13131 whole entry, looked up): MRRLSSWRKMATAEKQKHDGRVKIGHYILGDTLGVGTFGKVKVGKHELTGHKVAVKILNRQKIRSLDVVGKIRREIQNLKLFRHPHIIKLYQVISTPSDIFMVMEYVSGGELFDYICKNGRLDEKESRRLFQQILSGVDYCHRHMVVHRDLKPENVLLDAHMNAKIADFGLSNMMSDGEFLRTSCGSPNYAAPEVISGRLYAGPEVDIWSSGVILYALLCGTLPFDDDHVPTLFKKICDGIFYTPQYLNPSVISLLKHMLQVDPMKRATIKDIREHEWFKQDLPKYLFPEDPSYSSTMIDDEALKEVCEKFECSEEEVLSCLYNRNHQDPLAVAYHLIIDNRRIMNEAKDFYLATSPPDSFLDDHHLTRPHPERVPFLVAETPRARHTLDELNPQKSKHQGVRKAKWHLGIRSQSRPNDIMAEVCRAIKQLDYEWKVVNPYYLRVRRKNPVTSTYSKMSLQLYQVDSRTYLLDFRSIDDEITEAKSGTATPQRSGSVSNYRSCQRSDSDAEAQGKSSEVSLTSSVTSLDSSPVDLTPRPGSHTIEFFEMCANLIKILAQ
Chain of Ribosomal protein S6 kinase alpha-6 (Homo sapiens) (Q9UK32 whole entry): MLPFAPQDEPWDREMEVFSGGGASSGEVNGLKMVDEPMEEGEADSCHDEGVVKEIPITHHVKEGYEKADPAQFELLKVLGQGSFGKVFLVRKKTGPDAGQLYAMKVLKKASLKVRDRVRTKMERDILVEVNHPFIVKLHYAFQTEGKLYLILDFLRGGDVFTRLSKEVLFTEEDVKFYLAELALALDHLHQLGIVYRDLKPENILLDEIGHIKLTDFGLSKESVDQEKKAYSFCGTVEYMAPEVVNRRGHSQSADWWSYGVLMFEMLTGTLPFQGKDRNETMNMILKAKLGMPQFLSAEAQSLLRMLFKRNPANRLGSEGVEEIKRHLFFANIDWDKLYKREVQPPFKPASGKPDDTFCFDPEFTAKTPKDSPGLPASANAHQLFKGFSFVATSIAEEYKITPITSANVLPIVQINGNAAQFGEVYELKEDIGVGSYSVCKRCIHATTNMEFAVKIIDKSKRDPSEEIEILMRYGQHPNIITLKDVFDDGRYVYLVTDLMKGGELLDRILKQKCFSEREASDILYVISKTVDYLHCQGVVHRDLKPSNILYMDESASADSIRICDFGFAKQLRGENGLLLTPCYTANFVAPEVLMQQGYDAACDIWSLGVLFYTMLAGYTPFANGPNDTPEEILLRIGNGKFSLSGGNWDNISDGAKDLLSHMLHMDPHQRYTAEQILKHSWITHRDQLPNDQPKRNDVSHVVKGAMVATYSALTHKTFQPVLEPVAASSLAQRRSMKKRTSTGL

| Compound | inhibition [1] | inhibition [2] | inhibition [3] | inhibition [4] | inhibition [5] | inhibition [6] | inhibition [7] | inhibition [8] | inhibition [9] | inhibition [10] | inhibition [11] | inhibition [12] | inhibition [13] | inhibition [14] | inhibition [15] | inhibition [16] | inhibition [17] | inhibition [18] | inhibition [19] | inhibition [20] |
| --- | --- | --- | --- | --- | --- | --- | --- | --- | --- | --- | --- | --- | --- | --- | --- | --- | --- | --- | --- | --- |
| CC(=O)Nc1cccc(C#Cc2cncnc2Nc2ccc(OCc3cccc(F)c3)c(Cl)c2)c1 | 1.39% | 3.01% | 2.43% | -0.35% | 2.06% | 2.61% | -0.92% | 1.72% | -0.52% | 2.44% | 2.19% | 1.95% | 7.23% | 2.55% | 1.82% | 1.34% | 0.36% | 2.97% | 3.77% | 4.42% |
| Cc1ccc2c(-c3ccnc(Nc4ccccc4)n3)c(-c3ccc(F)cc3)nn2n1 | 4.74% | 2.01% | 1.69% | 2.15% | 3.69% | 2.63% | 2.1% | 2.48% | 2.15% | 0.59% | 3.36% | 1.74% | 6.31% | 1.47% | 1.77% | 1.27% | 0.62% | 0.93% | 1.34% | 4.27% |
| NC(=O)c1sc(-n2cnc3ccc(C(F)(F)F)cc32)cc1OCc1ccccc1Br | 2.19% | 3.07% | 4.04% | -0.91% | 3.21% | 3.83% | 4.65% | 2.58% | 4.41% | 3.14% | 3.78% | -0.18% | 3.82% | 0.06% | 1.03% | 2.41% | 4.25% | -0.93% | 0.69% | 1.87% |
| Clc1ccc(-c2nn3ncccc3c2-c2ccnc(Nc3ccccc3)n2)cc1 | 1.59% | 3.14% | 1.09% | 1.58% | 0.53% | 1.92% | -1.01% | 0.45% | 0.54% | 1.86% | 2.26% | 0.79% | 4.21% | 0.06% | 1.52% | -0.16% | -0.21% | 2.4% | 1.17% | 0.95% |
| COc1ccc2c(-c3ccnc(Nc4cccc(OC(F)(F)F)c4)n3)cnn2n1 | 3.03% | 3.35% | 2.06% | 6.82% | 9.02% | 5.66% | 4.44% | 4.09% | 7.03% | -7% | 5.72% | 6.86% | 30.7% | -1.42% | 3.33% | 2.27% | 3.88% | 0.18% | 2.77% | 4.78% |
| CNC(=O)c1cc(-c2ccc(F)cc2)cc(-c2ccc(S(=O)(=O)N3CCCC3)cc2)c1N | 1.28% | 2.26% | 1.89% | 2.87% | 0.33% | 2.62% | 3.57% | 1.77% | 2.03% | 6.28% | 2.93% | 1.2% | 1.2% | 1.39% | -2.02% | 0.91% | 2.02% | -0.49% | 1.09% | 0.94% |
| CCn1c(-c2nonc2N)nc2ccccc21 | 10.4% | 4.57% | 5.48% | -0.51% | 9.28% | 2.3% | 23.6% | 3.06% | 1.63% | 0.31% | 4.49% | 1.56% | 10.1% | 2.54% | 8.27% | 1.85% | 9.49% | 1.89% | 2.35% | 4.29% |
